Vaccinia pol inh – inhibitors of vaccinia virus processive DNA synthesis (E9 polymerase). normalized absorbance, % (test concentration not listed). in vitro processive DNA synthesis, absorbance read-out; active compounds read low. actives 0.94% (n = 46,000); in the data active means normalized absorbance mostly below about 85%, no sharp cut-off; inactive means mostly above about 86%
Large screens that a line does not name were inactive. The sample as a whole holds a higher share of hits than the screen did.

COc1ccc(C2=NS(=O)(=O)N(C)C(C(=O)N3CCC(C(N)=O)CC3)=C2)cc1	Vaccinia pol inh 70
CN(C)/C=C/C=C1C(=O)CCCC1=O	Vaccinia pol inh 45
CCOC(=O)C1=C(NC2CCCCC2)C(=O)N(c2ccccc2)C1	none
Cc1ccc(OCCNC(=O)c2ccc(C(C)(C)C)cc2)cc1	none
COc1ccccc1-c1nn(CCC(=O)NC2CCCC2)c2nc(C)cc(C)c12	none
O=C(c1[nH]c2ccccc2c1Sc1ccc(Cl)cc1)N1CCCC1	none
NS(=O)(=O)c1ccc(Cl)cc1Sc1ccccc1C(=O)O	none
COc1ccc2c(C)nc(/N=C(N)/N=C(\C)c3ccccc3C(=O)O)nc2c1	Vaccinia pol inh 31.4
CCCCn1c(N)c(C#N)c2nc3ccccc3nc21	none
CCN(CC)CCOc1ccc(/C(C)=N\O)cc1	none
COc1cc(Br)cc(C=Nc2ccccc2)c1O	none
Cc1ccc2nc(NC(=O)c3ccccc3C(=O)O)sc2c1	none
CC1CCCC(C)N1C(=O)Cn1cc(/C=C2/C(=O)N(C)c3ccccc32)c2ccccc21 (stereo not given)	none
CCSC1=NCCN1S(C)(=O)=O	none
CC1CCCN(C(=O)CCS(=O)(=O)c2cc(Br)cc3c2N(C(=O)C2CC2)CC3)C1 (stereo not given)	none
O=C(Cn1c(=O)n2nc(-c3ccccc3)nc2c2ccccc21)c1ccc(Br)cc1	none
O=C(Cc1ccccc1)N1CCN=C1SCc1ccccc1	none
CCOC(=O)N1CCC(n2c(SCc3ccc(F)cc3Cl)nc3ccsc3c2=O)CC1	none
CC(C)C1Cc2c(sc3nc(SCc4ccc(Cl)c(Cl)c4)nc(N)c23)CO1 (stereo not given)	none
N=C(N)c1cccc(NC(=O)Nc2cccc(C(=N)N)c2)c1	Vaccinia pol inh 77
CC(C)NC(=O)CCc1nc(-c2ccc(C(C)(C)C)cc2)no1	none
O=c1c(Oc2ccccc2)c(C(F)(F)F)oc2cc(O)ccc12	none
COc1ccc2c(C)cc(SCc3c(C)noc3C)nc2c1	none
O=C(Cn1cc(C(=O)c2ccco2)c2ccccc21)NCC1CCCO1 (stereo not given)	none
Cc1nc(-c2ccc(-c3cccs3)s2)sc1-c1ccnn1C(=O)C(C)(C)C	none
CNC(=S)NCc1sc2ccccc2c1C	none
Cc1ccc(S(=O)(=O)NC(=O)Nc2cccnc2)cc1	none
COc1ccc2c(c1)C(=NN)c1cc(OC)ccc1-2	Vaccinia pol inh 68
CC[n+]1c(/C=C/Nc2ccccc2)sc2ccccc21	none
C=CS(=O)(=O)Cc1ccccc1	none
Cc1cc(C)cc(NC(=O)N2CCN(Cc3ccncc3)CC2)c1	none
O=C(O)c1oc2ccccc2c1COc1ccccc1	Vaccinia pol inh 72
COc1ccc(-c2ccc(OC)cc2C(=O)NN)cc1	none
CCc1sc2sncc2c1Br	Vaccinia pol inh 81.0
c1ccc(-c2nsc(NC3Cc4ccccc4C3)n2)cc1	none
CC1CCC(C(C)C)C(OC(=O)CN2CCCCC2)C1 (stereo not given)	none
O=C1/C(=C/c2cc3ccccc3o2)CC/C1=C\c1cc2ccccc2o1	none
Cc1nc2c3ccccc3nc(NN3C(=O)CCC3=O)n2n1	none
CN(C)c1ccc(C2=CC=CC(=C3C=CC(=[N+](C)C)C=C3)O2)cc1	Vaccinia pol inh 39
CC(C)Cn1c(=S)[nH]c2ccccc21	none
O=C(NC1CCCC1)C(c1cccs1)N(Cc1ccccc1)C(=O)C(F)(F)F (stereo not given)	none
CCNc1nc(SCc2ccc(Cl)cc2)nc2sc3c(c12)CCN(C)C3	Vaccinia pol inh 53
Cc1cc(N)cc2[nH]c(-c3ccc(N)cc3)nc12	Vaccinia pol inh 60
Cc1ccc2[nH]cc(CCNC(=O)c3ccccc3)c2c1	none
O=S(=O)(Cc1ccc(Cl)cc1Cl)c1nc2ncccc2[nH]1	none
CC1CCN(CCCNC(=O)c2ccc(/C=C3\Oc4ccccc4NC3=O)cc2)CC1	Vaccinia pol inh 70.5
Cc1cc2[nH]c(=O)c(=O)[nH]c2cc1S(=O)(=O)N1CCc2ccccc2C1	none
Cc1nc2sccn2c1C(=O)c1ccccc1	none
Cc1csc(NC(=O)c2ccccc2C(=O)O)c1-c1nc2ccccc2s1	Vaccinia pol inh 71.7
Cc1cc2nc(-c3ccc(Cl)nc3)[nH]c2cc1C	none
N#Cc1ccc(CSc2nc(-c3cccs3)c3c(c2C(=O)O)CCCC3)cc1	none
COc1ccc2cc3cc(C(=O)NCCN4CCN(c5ccccc5F)CC4)oc3nc2c1	none
Cc1cc(C)c2c(n1)SCN(C)C2=N	none
Oc1c(Br)cc(Br)cc1C=Nc1ccccc1F	Vaccinia pol inh 80.8
Cc1c(C(=O)NCc2ccco2)cc(-c2ccccc2)n1CCSCc1c(F)cccc1Cl	none
Cn1c(=NC(=O)Cc2cccs2)sc2cc(F)ccc21	none
COc1ccc2nc(/N=C(\N)NC(=O)N3c4ccccc4Sc4ccccc43)nc(C)c2c1	none
CCOc1cccc2sc(NC(=O)c3ccccc3F)nc12	none
O=C(CCn1c(=O)c2ccccc2n(CC(=O)Nc2ccccc2)c1=O)NCCc1ccccc1	none
Cc1onc(-c2ccccc2)c1C(=O)N1CCNCC1	none
Nc1nccc(-c2ccccc2OCc2ccc(Cl)cc2)n1	none
Cc1cc(C)c(S(=O)(=O)N2CCSC2)cc1C	none
Cc1ccc(S(=O)(=O)Nc2ccc3c(c2)COC3=O)c(C)c1	none
COC(=O)C(N=Cc1ccccc1)c1ccccc1 (stereo not given)	none
COc1ccc(Cc2nccc3cc(OC)c(OC)cc23)cc1OC	none
O=C(O)CN1C(=O)/C(=C/c2ccccc2)SC1=S	none
CCn1cc(C(=O)O)c(=O)c2cc(F)c(N3CCNCC3)cc21	Vaccinia pol inh 77
N#Cc1c(N)n(CCc2ccccc2)c2nc3ccccc3nc12	none
CN(C)CCNC(=O)c1cc2c(Cl)nc3ccccc3c2s1	none

Bioassay records as filed in PubChem BioAssay.
